Compound activity as filed in PubChem.
In the library only some 3.6% were active in any assay of this set; here they are far more common.
Anthrax LF prot = blocks Bacillus anthracis lethal factor protease. multiplex microsphere protease cleavage assay, LF. inhibition, % at 10 µM. 0.12% of 360,000 active. AID 588501
BoNT A protease = inhibitors of Botulinum neurotoxin A light chain protease; multiplex microsphere protease substrate cleavage, flow cytometry; inhibition, % at 10 µM; 0.17% of 360,000 active; AID 588499
MazF activator = increases E. coli MazEF RNase cleavage of RNA; 0.32% of 350,000 active; P0AE70; activation, % at 20 µM; FAM/BHQ RNA-DNA oligo cleavage fluorescence, 5 h; in the data active = activation above about 50%
BoNT-F LC inh = inhibitors of Botulinum neurotoxin F light chain protease. Multiplex microsphere protease cleavage assay, flow cytometry. inhibition, % at 10 µM. 0.22% of 360,000 active; in the data active = inhibition above about 35%, passing the limit was not always enough; inconclusive = no clear call, values can overlap the other calls
Bead autofluor = compound fluorescence in toxin protease inhibitor counterscreen; compound autofluorescence counterscreen, microsphere flow cytometry; stronger effect = higher value; 3.1% of 360,000 active; fluorescence intensity (test concentration not listed); in the data active = fluorescence intensity above about 16000; inconclusive = no clear call, values can overlap the other calls
A number is an active result. Cut-off read from the data, not from the text of the source, unless noted: active = inhibition above about 30%; inconclusive = no clear call, values can overlap the other calls; inactive = below that.

`COCCCNC(=O)/C(C#N)=c1\s/c(=C\c2ccccc2OC(F)F)c(=O)n1CCCOC` gave Anthrax LF prot inactive, BoNT A protease inactive, MazF activator 98, BoNT-F LC inh inactive and Bead autofluor inactive.
Screening CC(=O)Nc1cc2c3c(c1)CCC(=O)N3CCC2 returned Anthrax LF prot inactive, BoNT A protease inactive, MazF activator inactive, BoNT-F LC inh inactive and Bead autofluor inactive.
`CN1CCCCCC1=Nc1ccc([N+](=O)[O-])cc1` gave Anthrax LF prot inactive, BoNT A protease inactive, MazF activator inactive, BoNT-F LC inh 39 and Bead autofluor inactive.
Cc1ccccc1NC(=S)N(CCCN1CCOCC1)Cc1ccccn1 was read as Anthrax LF prot inactive, BoNT A protease inactive, MazF activator inactive, BoNT-F LC inh 39 and Bead autofluor inactive.
Screening CCN(C(=O)CSc1nc2cc(C(=O)OC)ccc2c(=O)n1Cc1ccco1)c1cccc(C)c1 returned Anthrax LF prot inactive, BoNT A protease inactive, MazF activator inactive, BoNT-F LC inh inactive and Bead autofluor 16983.
For Cc1ccc(OCC(=O)N(Cc2ccc(N(C)C)cc2)C2CCS(=O)(=O)C2)cc1C (centres undefined) the results were Anthrax LF prot inactive, BoNT A protease inactive, MazF activator inactive, BoNT-F LC inh inconclusive and Bead autofluor inactive.
`CCOC(=O)c1[nH]c(C)c(C(=O)C(C)C)c1C` gave Anthrax LF prot inactive, BoNT A protease inactive, MazF activator inactive, BoNT-F LC inh inactive and Bead autofluor 16910.
For CCOC(=O)c1cc(CC)sc1NC(=O)Cc1ccccc1 the results were Anthrax LF prot inactive, BoNT A protease inconclusive, MazF activator inactive, BoNT-F LC inh inactive and Bead autofluor 20942.
`COc1cc(/C=C(\C#N)C(=O)c2ccc(O)c(O)c2)cc(I)c1O` gave Anthrax LF prot inactive, BoNT A protease inactive, MazF activator inactive, BoNT-F LC inh inactive and Bead autofluor inactive.
For CCN1Cc2c(/C=C/c3ccccc3)nc3ccc(OC)cc3c2N(c2cccc(Cl)c2)C1 the results were Anthrax LF prot inactive, BoNT A protease 53, MazF activator inactive, BoNT-F LC inh inactive and Bead autofluor inactive.
CC(=O)Nc1nc2[nH]ccc2c(=O)[nH]1 was read as Anthrax LF prot inactive, BoNT A protease inactive, MazF activator inactive, BoNT-F LC inh inactive and Bead autofluor inactive.
`CC(OC(=O)c1cccc(S(=O)(=O)N2CCCC2)c1)C(=O)c1ccccc1` (centres undefined) gave Anthrax LF prot inactive, BoNT A protease inactive, MazF activator inactive, BoNT-F LC inh inactive and Bead autofluor inactive.
C=C1C(=O)C23C(O)C1CCC2C12COC3(O)C(O)C1C(C)(C)CCC2O (centres undefined) was read as Anthrax LF prot inactive, BoNT A protease inactive, BoNT-F LC inh inactive and Bead autofluor inactive.
Screening Cc1ccc(NC(=O)CCn2cnc3cc(C)c(C)cc32)cc1 returned Anthrax LF prot inactive, BoNT A protease inactive, MazF activator inactive, BoNT-F LC inh inactive and Bead autofluor inactive.
`O=C(Nc1ccccc1F)c1cc2nc(C(F)F)cc(C(F)F)n2n1` gave Anthrax LF prot inactive, BoNT A protease inactive, MazF activator inactive, BoNT-F LC inh inactive and Bead autofluor 21540.
`C=CCN1C(=O)/C(=C\C=C2\N(C)c3ccccc3C2(C)C)SC1=S` gave Anthrax LF prot inactive, BoNT A protease 41.0, MazF activator inactive, BoNT-F LC inh inactive and Bead autofluor inactive.
`Cc1ccc(NC(=O)CC2SCCNC2=O)cc1Cl` (centres undefined) gave Anthrax LF prot inactive, BoNT A protease inconclusive, MazF activator inactive, BoNT-F LC inh inactive and Bead autofluor 23686.
COc1ccc(N(CC(=O)Nc2ccccc2C(=O)NCC(C)C)S(C)(=O)=O)cc1 was read as Anthrax LF prot inactive, BoNT A protease inactive, MazF activator inactive, BoNT-F LC inh inactive and Bead autofluor inactive.
Screening CCN(CC(=O)Nc1c(F)cccc1F)C(=O)c1ccc(N2CCCCC2)c([N+](=O)[O-])c1 returned Anthrax LF prot inactive, BoNT A protease inactive, MazF activator inactive, BoNT-F LC inh inactive and Bead autofluor inactive.
COc1ccc(Br)cc1C1NC(=O)c2c(sc3c2CCN(C)C3)N1 (centres undefined) was read as Anthrax LF prot inactive, BoNT A protease inactive, MazF activator inactive, BoNT-F LC inh inactive and Bead autofluor inactive.
`CCOC(=O)Nc1nc(-c2ccccc2)c(C(=O)c2ccccc2)s1` gave Anthrax LF prot inactive, BoNT A protease inactive, MazF activator inactive, BoNT-F LC inh inactive and Bead autofluor inactive.
`CN(C)c1ccc(CN(C(=O)COc2ccccc2)C2CCS(=O)(=O)C2)cc1` (centres undefined) gave Anthrax LF prot inactive, BoNT A protease inactive, MazF activator inactive, BoNT-F LC inh inactive and Bead autofluor 16811.
For CCOC(=O)Cn1nc(C)n(-c2c(C)cccc2C)c1=O the results were Anthrax LF prot inactive, BoNT A protease inactive, MazF activator inactive, BoNT-F LC inh inactive and Bead autofluor inactive.
For Cc1nc2c(C(=O)O)cnn2c(C)c1Cc1ccccc1F the results were Anthrax LF prot inactive, BoNT A protease inconclusive, MazF activator inactive, BoNT-F LC inh inactive and Bead autofluor 19848.
`Clc1ccc(-c2ccc(-c3nn4c(-c5ccco5)nnc4s3)o2)cc1` gave Anthrax LF prot inactive, BoNT A protease inactive, MazF activator inactive, BoNT-F LC inh inactive and Bead autofluor inactive.
`C#CCN1C=C(C(=O)OCC)C(C)N(Cc2ccccc2I)S1(=O)=O` (centres undefined) gave Anthrax LF prot inactive, BoNT A protease inactive, MazF activator inactive, BoNT-F LC inh inactive and Bead autofluor inactive.
O=C(C/C=N/OCc1ccc(Cl)cc1Cl)c1ccc(Cl)cc1 was read as Anthrax LF prot inactive, BoNT A protease inactive, MazF activator inactive, BoNT-F LC inh inactive and Bead autofluor 22103.
Screening O=C(CN1CCN(c2ccccc2F)CC1)NCc1ccccc1 returned Anthrax LF prot inactive, BoNT A protease inactive, MazF activator inactive, BoNT-F LC inh inactive and Bead autofluor inactive.
NC(=O)COC(=O)c1cc(=O)[nH]c2ccccc12 was read as Anthrax LF prot inactive, BoNT A protease inactive, MazF activator inactive, BoNT-F LC inh inactive and Bead autofluor inactive.
Screening COc1cc(CN2CCN(c3ccccc3C)CC2)cc([N+](=O)[O-])c1O returned Anthrax LF prot inactive, BoNT A protease inactive, MazF activator inactive, BoNT-F LC inh inactive and Bead autofluor inactive.
S=c1[nH]nc(C2CCCCC2)n1/N=C/C(Cl)=C\c1ccccc1 was read as Anthrax LF prot inactive, BoNT A protease inactive, MazF activator inactive, BoNT-F LC inh inactive and Bead autofluor inactive.
`CC1SC(c2cccc(Cl)c2)NC1=O` (centres undefined) gave Anthrax LF prot inactive, BoNT A protease inactive, MazF activator inactive, BoNT-F LC inh inactive and Bead autofluor 24188.
`CCCSc1cc(=O)n(-c2ccccc2)nc1C(=O)OCC` gave Anthrax LF prot inactive, BoNT A protease inactive, MazF activator inactive, BoNT-F LC inh inactive and Bead autofluor 22530.
